{"source": "PubChem BioAssay (Tox21)", "note": "Unmarked numbers belong to inactive results. Activity calls are given as the source filed them. The call rests on the fitted dose curve; in most records, active means well fitted curve in the direction sought with a large enough effect in the repeat runs; inconclusive means weak or mixed curves; inactive means flat fitted curve, though single readings scatter. On the % scale 0 is the no-effect control and ±100 the full control effect.", "data": [{"assay": "qHTS assay to test for compound auto fluorescence at 535 nm (green) in HepG2 cell free culture (AID 720686)", "details": "Cell-free medium, green autofluorescence 485/535 nm; series mostly up to 91.3 µM; fluorescence, % of fluorescein control: at the top concentration", "source_text": "U.S. Tox21 Program National Center for Advancing Translational Sciences [NCATS] NIH Chemical Genomics Center [NCGC] U.S. Environmental Protection Agency [EPA] National Institutes of Environmental Health Sciences [NIEHS] National Toxicology Program [NTP] U.S. Food and Drug Administration [FDA] Tox21 Assay Overview: Compound auto fluorescence often interferes with screening of the compound library against various biological targets and signaling pathways. Some of these compounds may have fluorophoric properties. Such properties may interfere with the assay outputs resulting in false positives and/or negatives. To decrease such complications and ensure the compound activities are relevant in terms of biological response, the Tox21 10K compound library was screened for auto fluorescence. From the fluorophores used as reporter signals in our screening assays, the auto fluorescence equivalencies of compounds against three fluorophores have been evaluated: Triamterene, Fluorescein and Rose Bengal sodium for blue, green and red fluorescence, respectively. The fluorescence intensities were measured using Excitation/Emission wavelengths at 405/460nm, 485/535nm and 540/590nm for blue, green and red labels, respectively. This assay includes the green fluorescence data.\nTox21 Assay Protocol Summary: 5 uL of culture medium (MEM containing 10% FBS) per well was dispensed into black wall/clear bottom 1536-well plates using a Multidrop Combi Dispenser (ThermoFisher Scientific, Waltham, MA). After 23 nL compound or DMSO vehicle was transferred into assay plate by a pintool work station (Kalypsys, San Diego, CA), fluorescence intensities in the assay plates were measured by an Envision (PerkinElmer, Shelton, CT) plate reader using three labels for measuring blue, green and red fluorescence at […] 460, 535 and 590nm respectively.", "values": [{"smiles": "COC(C)CCO", "note": "(stereo not given)", "fluorescence, % of fluorescein control": "-0.0228%"}, {"smiles": "CC(C)(C)C1CCCCC1=O", "note": "(stereo not given)", "fluorescence, % of fluorescein control": "-0.0797%"}, {"smiles": "CCN(O)CC", "fluorescence, % of fluorescein control": "-0.223%"}, {"smiles": "C=CCc1cc(OC)c(O)c(C(=O)NCCO)c1", "fluorescence, % of fluorescein control": "0.0094% [at 46 µM]"}, {"smiles": "O=C(O)CN(CCN(CC(=O)O)CC(=O)O)CCN(CC(=O)O)CC(=O)O", "fluorescence, % of fluorescein control": "-0.0071% [at 46 µM]"}, {"smiles": "CCCCCCCCCC#N", "fluorescence, % of fluorescein control": "0.0796%"}, {"smiles": "FC(F)(F)c1ccccc1", "fluorescence, % of fluorescein control": "-0.0356%"}, {"smiles": "CCc1nnc(NS(=O)(=O)c2ccc(N)cc2)s1", "fluorescence, % of fluorescein control": "-0.0524% [at 46 µM]"}, {"smiles": "CN(C)CC[C@@H](c1ccc(Cl)cc1)c1ccccn1", "fluorescence, % of fluorescein control": "0.0559% [at 46 µM]"}, {"smiles": "CC/C=C\\CCOC(=O)CCCCC", "fluorescence, % of fluorescein control": "-0.0053%"}, {"smiles": "CCOC(=O)C1CC(=O)C(=C(O)C2CC2)C(=O)C1", "note": "(stereo not given)", "fluorescence, % of fluorescein control": "0.116%"}, {"smiles": "Cc1c(C(=O)NCCO)[n+](=O)c2ccccc2n1[O-]", "fluorescence, % of fluorescein control": "0.0099% [at 46 µM]"}, {"smiles": "CCCCC(CC)COC(=O)COc1cc(Cl)c(Cl)cc1Cl", "note": "(stereo not given)", "fluorescence, % of fluorescein control": "0.108%"}, {"smiles": "CCN(CC)C(=O)N(CC)CC", "fluorescence, % of fluorescein control": "-0.0763%"}, {"smiles": "CCCCCCCCc1ccc(S(=O)(=O)O)cc1", "fluorescence, % of fluorescein control": "-0.0104%"}, {"smiles": "NNS(=O)(=O)c1ccc(Oc2ccc(S(=O)(=O)NN)cc2)cc1", "fluorescence, % of fluorescein control": "0.0465%"}, {"smiles": "NC(=O)Cc1cccc(C(=O)c2ccccc2)c1N", "fluorescence, % of fluorescein control": "0.0041% [at 46 µM]"}, {"smiles": "CC1(C)S[C@@H]2[C@H](NC(=O)C(C(=O)O)c3ccccc3)C(=O)N2[C@H]1C(=O)O", "note": "(stereo not given in full)", "fluorescence, % of fluorescein control": "0.0941% [at 46 µM]"}, {"smiles": "CC1(C)C(=O)N(Cl)C(=O)N1Br", "fluorescence, % of fluorescein control": "0.0096%"}, {"smiles": "C=C(C)C(=O)OCCOP(=O)(O)O", "fluorescence, % of fluorescein control": "0.0764% [at 95.7 µM]"}, {"smiles": "CN(C)CCOc1ccccc1Cc1ccccc1", "fluorescence, % of fluorescein control": "0.0562% [at 46 µM]"}, {"smiles": "CS(=O)(=O)c1ccc([C@@H](O)[C@@H](CF)NC(=O)C(Cl)Cl)cc1", "fluorescence, % of fluorescein control": "-0.0102% [at 18.6 µM]"}, {"smiles": "Cc1nnc(SCC2=C(C(=O)O)N3C(=O)[C@@H](NC(=O)Cn4cnnn4)[C@H]3SC2)s1", "fluorescence, % of fluorescein control": "0.129% [at 46 µM]"}, {"smiles": "C[C@@H]1CN(c2c(F)c(N)c3c(=O)c(C(=O)O)cn(C4CC4)c3c2F)C[C@H](C)N1", "fluorescence, % of fluorescein control": "-0.0129% [at 46 µM]"}, {"smiles": "CC(C)C(=O)OCC(C)(C)C(O)C(C)C", "note": "(stereo not given)", "fluorescence, % of fluorescein control": "0.0118%"}, {"smiles": "CN1CCC[C@@H]1Cc1c[nH]c2ccc(CCS(=O)(=O)c3ccccc3)cc12", "fluorescence, % of fluorescein control": "0.125% [at 46 µM]"}, {"smiles": "COc1ccc(Nc2ccc(OC)cc2)cc1", "fluorescence, % of fluorescein control": "0.0034% [at 95.7 µM]"}, {"smiles": "CC1CN(c2ccccc2)NC1=O", "note": "(stereo not given)", "fluorescence, % of fluorescein control": "-0.0225%"}, {"smiles": "Cc1c(N)cccc1N", "fluorescence, % of fluorescein control": "1% [at 95.7 µM]"}, {"smiles": "CC(=O)Nc1ccc(C)c(Cl)c1", "fluorescence, % of fluorescein control": "-0.0993%"}, {"smiles": "CCN(CCCc1ccccc1)CCCc1ccccc1", "fluorescence, % of fluorescein control": "0.0299% [at 18.6 µM]"}, {"smiles": "COc1cc(C)ccc1C(C)C", "fluorescence, % of fluorescein control": "0.0742%"}, {"smiles": "Cc1ccsc1C(=CCCN1CCC[C@@H](C(=O)O)C1)c1sccc1C", "fluorescence, % of fluorescein control": "0.0501% [at 46 µM]"}, {"smiles": "C1CCOC1", "fluorescence, % of fluorescein control": "0.0105% [at 95.7 µM]"}, {"smiles": "CN1CCN(c2c(F)cc3c(=O)c(C(=O)O)cn4c3c2SCC4)CC1", "fluorescence, % of fluorescein control": "0.0442% [at 46 µM]"}, {"smiles": "NC1=NCC2c3ccccc3Cc3ccccc3N12", "note": "(stereo not given)", "fluorescence, % of fluorescein control": "0.0524% [at 46 µM]"}, {"smiles": "O=C(O[C@@H](C(=O)O)[C@@H](OC(=O)c1ccccc1)C(=O)O)c1ccccc1", "fluorescence, % of fluorescein control": "0.0078% [at 95.7 µM]"}, {"smiles": "OCCN1CCN(CCO)CC1", "fluorescence, % of fluorescein control": "-0.0055% [at 95.7 µM]"}, {"smiles": "CCCCC(=O)O[C@]1(C(=O)CO)[C@H](C)C[C@H]2[C@@H]3CCC4=CC(=O)C=C[C@]4(C)[C@@]3(F)[C@@H](O)C[C@@]21C", "fluorescence, % of fluorescein control": "-0.0178% [at 46 µM]"}, {"smiles": "C=Cc1ccccc1", "outcome": "inactive"}]}]}
